The results in this text go back to PubChem BioAssay AID1745847 (National Center for Advancing Translational Sciences (NCATS), 2022).

Out of some 2,100 compounds screened, about 670 (32%) were called active. Not shown: some 50% with an inconclusive outcome. This is one part of the list. Unmarked numbers belong to inactive results. Calls come from the whole dose curve; as a rule, active = well fitted inhibition curve with a large enough effect; inconclusive = small, poorly fitted or top-dose-only effect; inactive = no such curve, though single readings can be large or run the other way.
% is set by controls: 0 for no effect and ±100 for the full control effect; potency is the fitted concentration of half-maximal effect.

This experiment is described as follows: CMV-Luciferase Counterscreen for Inhibitors of ATXN expression. Note: nearly all actives have a fitted effect of over 55% in size. As to conditions: HEK-293 CMV-luciferase reporter, luminescence, 24 h; series mostly up to 57.5 µM. A general note: A counterscreen serves to expose hits that act by an unwanted route or on another target.
As for `Cc1ccc(/C=C2/SC(=S)N(CCCC(=O)Nc3ccc(O)cc3)C2=O)cc1`, the Potency was 2 µM (active).
Regarding `Cc1ccc(S(=O)(=O)N2CCc3ccccc3CC2)cc1`, the Potency was 0.794 µM (active).
With `CCOC(=O)c1ccc(/C=C2/C=C(c3ccccc3)N(c3ccc(Cl)c(C(=O)O)c3)C2=O)cc1`, the Potency is 12.6 µM (active).
Regarding `CC(C)C[C@H](N)c1cn([C@@H](CCCCN)C(=O)N2CCNCC2)nn1`, the activity change, negative = inhibition was -7.7% [at 11.4 µM].
Turning to `CCN(CC)CCn1nc2c3c(cccc3c1=O)-c1ccccc1-2`, the Potency was 8.91 µM (active).
For the molecule `O=C(Nc1nc2cc(Cl)ccc2s1)C1CCCN(S(=O)(=O)c2cccc3cccnc23)C1` (stereo unspecified), the Potency is 25.1 µM (active).
Consider `CCCN(CCC)S(=O)(=O)c1ccc(C(=O)Nc2nnc(-c3cc(OC)cc(OC)c3)o2)cc1`, for which the Potency is 0.794 µM (active).
In the case of `CCN(CC)S(=O)(=O)c1cc(NC(=O)C2CCN(c3ncnc4sc(C)c(C)c34)CC2)ccc1Cl`, the Potency result was “inactive”.
Same read-out and setting: to `Cc1ccc(S(=O)(=O)c2cc3cc(Br)ccc3oc2=O)cc1` belongs “inactive”.
Same read-out and setting: to `Cc1ccc(S(=O)(=O)Nc2ccc(O)c3cccnc23)cc1` belongs 28.2 µM (active).
As for `CCC(C)n1cnc2c(c1=O)c1nc3ccccc3nc1n2-c1ccc2c(c1)OCCO2` (stereo unspecified), the Potency entry was “inactive”.
As for `CCN1CCN(C(c2ccc(C(F)(F)F)cc2)c2ccc3cccnc3c2O)CC1` (stereo unspecified), the Potency is 14.1 µM (active).
Take `COC(=O)Cc1[nH]n(-c2nc3ccccc3s2)c(=O)c1C(C)=Nc1ccc(C)cc1`: the Potency is 0.501 µM (active).
For `Cc1ccc(C(NC(=O)C2CCN(Cc3ccc(Cl)c(Cl)c3)CC2)c2ccccn2)cc1` (stereo unspecified), the Potency was 28.2 µM (active).
The same measure, in the same setting: to `CCCC(=O)Nc1ccc2nc(SCC(=O)N3CCCC3)sc2c1` belongs “inactive”; to `COc1cccc(C(=O)Nc2nc(-c3ccc(S(=O)(=O)N4CCOCC4)cc3)cs2)c1`, 2.82 µM (active).
For the molecule `CC1CC(C)CN(CCCNC(=O)c2cc3c(s2)-c2ccccc2OC3)C1` (stereo unspecified), the activity change, negative = inhibition is -23% [at 11.4 µM].
Still for that read-out and setting: to `Cc1cc(Cl)ccc1-c1cc2nc(NCCCN(C)C)n(C)c(=O)c2s1` belongs 5.92% [at 11.4 µM].
Take `CCCC(=O)NC(c1ccc(C(C)C)cc1)c1ccc2cccnc2c1O` (stereo unspecified): the Potency is 0.355 µM (active).
Still for that read-out and setting: then `S=C(Nc1cc(Cl)ccc1Oc1ccccc1)N1CCN(c2ccccn2)CC1`, with 17.8 µM (active); and `O=C(c1ccc(F)cc1F)C1CCN(c2ccc([N+](=O)[O-])cn2)CC1`, with 4.47 µM (active); and `COc1cccc(CC2(CO)CCCN(Cc3[nH]c4ccc(C)cc4c3C)C2)c1` (stereo unspecified), with “inactive”.
Consider `C/C(=N\NC(=O)C1CCCN(S(=O)(=O)c2ccccc2)C1)c1ccccn1` (stereo unspecified), for which the Potency was 1.41 µM (active).
Regarding `Cc1cnc(NC(=O)C2CC(=O)N(c3cccc(Cl)c3)C2)s1` (stereo unspecified), the activity change, negative = inhibition was 51.5% [at 11.4 µM].
With `Cc1ccc(C(C[N+](=O)[O-])Sc2ccc(N)cc2)cc1` (stereo unspecified), the activity change, negative = inhibition is 52% [at 11.4 µM].
In the case of `N#Cc1ccccc1NC(=O)C1SC(=Nc2ccccc2)C(C(=O)Nc2ccc(Cl)cc2)=C1N` (stereo unspecified), the activity change, negative = inhibition is -20.6% [at 11.4 µM].
On to `O=C(/C=C/c1ccccc1Cl)c1ccccc(=O)c1O`, for which the Potency result was “inactive”.
Still for that read-out and setting: then `O=C(Nc1ccc(Cl)c(Cl)c1)c1cccc(S(=O)(=O)NCc2cccnc2)c1`, with 1.58 µM (active); and `COc1ccc2nc(C)cc(SCC(=O)N/N=C/c3ccc(O)cc3O)c2c1`, with 11.2 µM (active).
Still for that read-out and setting: then `c1ccc2c(c1)C(=NC1CCCCC1)NC2=NC1CCCCC1`, with “inactive”; and `CC1(C(=O)Nc2cnc3ccccc3c2)CCN1C(=O)c1ccccc1CCc1ccccc1` (stereo unspecified), with 28.2 µM (active); and `CN(C)CCNC(=O)c1cccc(-c2cnc3c(NC=O)cc(-c4cccc(C(F)(F)F)c4)cn23)c1`, with 22.4 µM (active).
The same measure, in the same setting: then `Cc1ccccc1N=Nc1ccc(O)c2ncccc12`, with 1.41 µM (active).
Regarding `C/C(=N\Nc1cc(N2CCOCC2)nc(C)n1)c1cccc([N+](=O)[O-])c1`, the activity change, negative = inhibition is -9.23% [at 11.4 µM].
Turning to `CCCCOc1ccc(NC2=NC3(CCCC3)N=C(N)N2)cc1`, the Potency entry is “inactive”.
As to `Cc1ccc(Cl)cc1N1CCN(C(=O)CCS(=O)(=O)c2ccc3c(c2)NC(=O)CO3)CC1`, the Potency is 14.1 µM (active).
In the case of `Cc1cc(C)nc(N/N=C2/CCCC/C2=C\c2ccccc2)n1`, the Potency was 3.16 µM (active).
Same read-out and setting: then `O=[N+]([O-])c1ccc(NC(c2ccccc2)c2ccc3cccnc3c2O)cc1` (stereo unspecified), with 2.51 µM (active); and `Cc1ccccc1S(=O)(=O)Cc1ccc(C(=O)N2CCN(c3cccc(C)c3C)CC2)o1`, with 3.98 µM (active).
Still for that read-out and setting: to `O=C(Nc1cccc(C(F)(F)F)c1)N1CCC(c2nc(-c3ccc(F)cc3)no2)CC1` belongs 11.2 µM (active); to `C=CCc1cccc(/C=N/NC(=O)CNc2ccccc2)c1O`, 2 µM (active).
In the case of `Cc1ccc(-c2nc3ccc(Cl)cn3c2CC(C)(C)C)cc1`, the activity change, negative = inhibition was -2.84% [at 11.4 µM].
On to `Cc1cc(C)n(-c2nc(Nc3ccccc3C(F)(F)F)nc(-n3nc(C)cc3C)n2)n1`, for which the Potency was 1.78 µM (active).
The same measure, in the same setting: to `Cc1ccc(C)c(OCCCC(=O)Nc2nccs2)c1` belongs “inactive”.
Still for that read-out and setting: to `O=C(NN=Cc1ccc(O)cc1O)c1ccccc1NS(=O)(=O)c1cccs1` belongs 3.16 µM (active); to `Cc1cc2oc3cc(NCCC4CCCN4C)ccc3c(=O)c2cc1C` (stereo unspecified), “inactive”.
Turning to `Nc1ccc2cc3[nH]c4cc(N)ccc4c3nc2c1`, the activity change, negative = inhibition is -29.2% [at 11.4 µM].
With `C=CCOc1ccc(CNc2ccc3[nH]c(=O)[nH]c3c2)cc1OC`, the Potency entry was “inactive”.
In the case of `NC(Cc1ccc(F)cc1)c1csc(Nc2cc(NCc3ccco3)ncn2)n1` (stereo unspecified), the activity change, negative = inhibition was 0.881% [at 11.4 µM].
Turning to `O=C(N/N=C/c1cc(Br)cc([N+](=O)[O-])c1O)c1ccc(NC(=O)c2ccc(F)cc2)cc1`, the Potency is 3.16 µM (active).
Same read-out and setting: then `O=C(c1cnc(N2CCN(c3ccccn3)CC2)c2ccccc12)N1CCN(c2cccc(Cl)c2)CC1`, with 6.31 µM (active).
Consider `NC(Cc1ccc(Cl)cc1)c1csc(Nc2cc(NCCCO)ncn2)n1` (stereo unspecified), for which the Potency entry was “inactive”.
Same read-out and setting: to `CCCc1cnc(NCCNCC(O)COc2ccc(Cl)c(Cl)c2)nc1` (stereo unspecified) belongs 31.6 µM (active); to `Cc1ccc(Cc2cnc(NC(=O)/C(C#N)=C/c3ccc(-c4cccc([N+](=O)[O-])c4)o3)s2)cc1`, “inactive”.
The same measure, in the same setting: to `CNC(=O)c1sc(N2N=C3/C(=C/c4ccccc4)CCCC3C2c2ccccc2)nc1C` (stereo unspecified) belongs 7.94 µM (active); to `O=C1c2cc(Cl)ccc2-c2c(O)cc(Cl)cc21`, “inactive”.
With `COc1cc(OC)cc(-c2cc3nc(C)c(CCC(=O)NCc4ccccc4)c(C)n3n2)c1`, the Potency was 11.2 µM (active).
Turning to `N=c1c2c(n(Cc3cccc(Cl)c3)c3c1CCC3)CCCC2`, the Potency was 3.16 µM (active).
`O=C(Nc1ccc(F)cc1)Nc1cc(OCC(F)(F)F)cc(OCC(F)(F)F)c1`: the Potency is 3.98 µM (active).
Turning to `COc1ccc(-c2csc(NC(=O)c3ccc(OCC(=O)N4CCOCC4)c(OC)c3)n2)cc1OC`, the Potency is 14.1 µM (active).
As to `Cc1cc(C)n(-c2nc(NCCN(C)C)c3c4c(sc3n2)COC(C)(C)C4)n1`, the activity change, negative = inhibition was -12.1% [at 11.4 µM].
For `Oc1ccc(CN2CCC(Cc3ccccc3)CC2)c2cccnc12`, the activity change, negative = inhibition was -19.8% [at 11.4 µM].
On to `NC(=O)c1c(NC(=O)c2ccc(S(=O)(=O)N3CCOCC3)cc2)sc2c1CCCCC2`, for which the activity change, negative = inhibition was -13.6% [at 11.4 µM].
On to `Cn1c(-[n+]2c(-c3ccccc3)cc(-c3ccccc3)cc2-c2ccccc2)nc2c([N+](=O)[O-])cccc21`, for which the activity change, negative = inhibition is 0.1% [at 11.4 µM].
Take `Cn1c(=O)c2c(nc(SCCN3CCOCC3)n2Cc2cccc3ccccc23)n(C)c1=O`: the activity change, negative = inhibition was -18.8% [at 11.4 µM].
For `COc1ccc(CC(=O)N/N=C(\C)c2ccccn2)cc1`, the Potency is 8.91 µM (active).
Still for that read-out and setting: then `CC(C)(C)OC(=O)NNc1c2ccccc2nc2ccccc12`, with 2.24 µM (active).
As to `Cc1cc[n+](C(C)C(=O)c2ccc(-c3ccccc3)cc2)cc1` (stereo unspecified), the Potency was 10 µM (active).
For the molecule `Cc1ccc(/C=N/Nc2ccnc3cc(Cl)ccc23)c(C)c1`, the Potency is 14.1 µM (active).
For the molecule `CCc1ccc(-n2cc(-c3ccc(F)cc3)[n+]3c2SCCC3)cc1`, the Potency is 17.8 µM (active).
The same measure, in the same setting: then `CCN(CC)CCCNc1nc2ccccc2c2nc(-c3ccncc3)nn12`, with 12.6 µM (active).
In the case of `CCOC(=O)Cn1cc(C(=O)c2ccco2)c2ccccc21`, the activity change, negative = inhibition was -4.82% [at 11.4 µM].
As for `Oc1c(C(Nc2ccccn2)c2cccnc2)cc(Cl)c2cccnc12` (stereo unspecified), the Potency is 12.6 µM (active).
As to `COc1ccc(NC(=O)N2CCN(c3nc(-c4cccc(OC)c4)cs3)CC2)cc1`, the Potency was 3.55 µM (active).
`O=C(NC(=S)NCc1nc2ccccc2[nH]1)c1ccc(F)cc1`: the activity change, negative = inhibition was 290% [at 11.4 µM].
As to `COc1ccc(N2C3=C(CC4=C2CC(C)(C)CC4=O)C(=O)CC(C)(C)C3)cc1`, the activity change, negative = inhibition was -2.52% [at 11.4 µM].
For the molecule `OC[C@@H]1CN(Cc2ccc(-c3ccccc3)cc2)C[C@H](n2cnc3c(Nc4ccccc4)ncnc32)O1`, the Potency was 12.6 µM (active).
Regarding `CC[n+]1c(/C=C/c2c[nH]c3ccccc23)ccc2cc(C)ccc21`, the Potency is 35.5 µM (active).
As to `Cc1nc2ccc(NC(=O)c3cccc(S(=O)(=O)N(C)c4ccccc4)c3)cc2s1`, the Potency is 3.55 µM (active).
Still for that read-out and setting: then `CC(=O)N1CCN(c2ccc(Oc3ccc([N+](=O)[O-])c(C(F)(F)F)c3)cc2)CC1`, with 7.94 µM (active); and `COc1ccc(Cc2[nH]n3c(=O)cc(C(C)C)nc3c2-c2ccccc2)cc1`, with 8.91 µM (active); and `Oc1c(C(Nc2ccccn2)c2ccccn2)ccc2cccnc12` (stereo unspecified), with 2.82 µM (active).
Still for that read-out and setting: then `COc1ccc(-c2c[n+]3c(n2-c2ccc(C)cc2)CCCCC3)cc1`, with 6.31 µM (active); and `CCn1c(C)nc2cc(C(=O)N/N=C/c3cccc(OC)c3O)ccc21`, with 2.51 µM (active); and `CCCNC(=O)c1ccc2c(=O)c(O)c(-c3cccc(Br)c3)[nH]c2c1`, with 20 µM (active).
With `COc1ccc(-n2c(-c3ccc(Cl)cc3)c[n+]3c2CCCCC3)cc1`, the Potency is 12.6 µM (active).
